Measurements as given in PubChem BioAssay.
Active and inactive are the calls of the source.

Columns and labels:
[1] = system: PRMT1 (protein arginine N-methyltransferase 1); assay: PRMT1 binders on small-molecule microarrays, primary screen, biochemical, small-molecule microarray, 635 nm fluorescence (AID 1088); conditions: small-molecule microarray binding, higher = more signal;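 also: binding of Prmt1 protein to compounds spotted on small-molecule microarray slides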
[2] = yeast growth modulation, basal conditions, primary screen, YJM789 clinical isolate, OD600, 24 h (AID 1089);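 also: growth of clinical yeast isolate S. cerevisiae YJM 789 seeded 1000 cells per well; test concentration not given here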; conditions: S. cerevisiae YJM789 growth, higher = more signal, called active from +8 up or from −8 down
[3] = fission yeast growth modulation, primary screen, strain 972, OD600, 24 h, no modulator (AID 1090);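 also: basal condition with compound alone and no growth modifier present; test concentration not given here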; conditions: S. pombe 972 growth, higher = more signal, called active from +8 up or from −8 down
[4] = S. cerevisiae growth modulation with rapamycin, primary screen, strain BY4716, OD600, 96 h (AID 1091); conditions: higher = more signal, called active from +8 up or from −8 down; also: test concentration not given here
[5] = molecular target: Torsin-1A-interacting protein 2 (Homo sapiens) (UniProt Q8NFQ8); assay: LULL1 binders on small-molecule microarray, primary screen, cell lysate, human LULL1 lysate, 635/667 nm fluorescence (AID 1092); conditions: hLULL1 lysate binding, 635 nm fluorescence, higher = more signal;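 also: probe is lysate of COS7 cells overexpressing human LULL1; score merges per-feature 667 nm fluorescence with signal-to-noise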
Sequence of Torsin-1A-interacting protein 2 (Homo sapiens) (Q8NFQ8 whole entry, looked up): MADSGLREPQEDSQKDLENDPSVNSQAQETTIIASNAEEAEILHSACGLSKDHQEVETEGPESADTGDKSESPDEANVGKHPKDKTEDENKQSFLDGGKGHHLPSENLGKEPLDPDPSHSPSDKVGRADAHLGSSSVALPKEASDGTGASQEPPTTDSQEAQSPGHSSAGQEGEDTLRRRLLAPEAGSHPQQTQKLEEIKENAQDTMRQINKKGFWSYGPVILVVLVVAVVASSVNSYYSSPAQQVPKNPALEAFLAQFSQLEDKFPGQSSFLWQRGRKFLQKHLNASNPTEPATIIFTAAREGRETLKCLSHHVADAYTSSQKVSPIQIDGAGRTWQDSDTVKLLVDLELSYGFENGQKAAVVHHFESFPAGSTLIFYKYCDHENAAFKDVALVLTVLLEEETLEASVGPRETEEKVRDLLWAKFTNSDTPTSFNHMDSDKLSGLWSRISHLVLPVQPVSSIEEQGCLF

[6] = E. coli growth modulation, two-sided OD650, primary screen, E. coli filamentation project, strain DRC41, 24 h (AID 1093); conditions: OD650, 24 h, higher = more signal, called active from +8 up or from −8 down;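 also: MC1000 strain lacking acrAB efflux and sulA so SOS filamentation is blocked; test concentration not given here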
[7] = small-molecule microarray binders of probe aLefty2, primary screen, biochemical, biotinylated probe, 635/667 nm fluorescence (AID 1094); conditions: higher = more signal;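 also: score merges spot fluorescence near 667 nm with spot signal-to-noise ratio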
[8] = system: Noggin (protein binding on small-molecule microarray); assay: Noggin binders on small-molecule microarray, primary screen, biochemical, 635/667 nm fluorescence (AID 1095); conditions: 635 nm fluorescence, higher = more signal;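 also: score merges 667 nm feature fluorescence with signal to noise over triplicate slides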
[9] = molecular target: Neurogenic locus notch homolog protein 3 (Homo sapiens) (UniProt Q9UM47); assay: NOTCH3 binders on small-molecule microarray, primary screen, biochemical, 635/667 nm fluorescence (AID 1096); conditions: NOTCH3 binding, 635 nm fluorescence, higher = more signal
Sequence of Neurogenic locus notch homolog protein 3 (Homo sapiens) (Q9UM47 whole entry, looked up): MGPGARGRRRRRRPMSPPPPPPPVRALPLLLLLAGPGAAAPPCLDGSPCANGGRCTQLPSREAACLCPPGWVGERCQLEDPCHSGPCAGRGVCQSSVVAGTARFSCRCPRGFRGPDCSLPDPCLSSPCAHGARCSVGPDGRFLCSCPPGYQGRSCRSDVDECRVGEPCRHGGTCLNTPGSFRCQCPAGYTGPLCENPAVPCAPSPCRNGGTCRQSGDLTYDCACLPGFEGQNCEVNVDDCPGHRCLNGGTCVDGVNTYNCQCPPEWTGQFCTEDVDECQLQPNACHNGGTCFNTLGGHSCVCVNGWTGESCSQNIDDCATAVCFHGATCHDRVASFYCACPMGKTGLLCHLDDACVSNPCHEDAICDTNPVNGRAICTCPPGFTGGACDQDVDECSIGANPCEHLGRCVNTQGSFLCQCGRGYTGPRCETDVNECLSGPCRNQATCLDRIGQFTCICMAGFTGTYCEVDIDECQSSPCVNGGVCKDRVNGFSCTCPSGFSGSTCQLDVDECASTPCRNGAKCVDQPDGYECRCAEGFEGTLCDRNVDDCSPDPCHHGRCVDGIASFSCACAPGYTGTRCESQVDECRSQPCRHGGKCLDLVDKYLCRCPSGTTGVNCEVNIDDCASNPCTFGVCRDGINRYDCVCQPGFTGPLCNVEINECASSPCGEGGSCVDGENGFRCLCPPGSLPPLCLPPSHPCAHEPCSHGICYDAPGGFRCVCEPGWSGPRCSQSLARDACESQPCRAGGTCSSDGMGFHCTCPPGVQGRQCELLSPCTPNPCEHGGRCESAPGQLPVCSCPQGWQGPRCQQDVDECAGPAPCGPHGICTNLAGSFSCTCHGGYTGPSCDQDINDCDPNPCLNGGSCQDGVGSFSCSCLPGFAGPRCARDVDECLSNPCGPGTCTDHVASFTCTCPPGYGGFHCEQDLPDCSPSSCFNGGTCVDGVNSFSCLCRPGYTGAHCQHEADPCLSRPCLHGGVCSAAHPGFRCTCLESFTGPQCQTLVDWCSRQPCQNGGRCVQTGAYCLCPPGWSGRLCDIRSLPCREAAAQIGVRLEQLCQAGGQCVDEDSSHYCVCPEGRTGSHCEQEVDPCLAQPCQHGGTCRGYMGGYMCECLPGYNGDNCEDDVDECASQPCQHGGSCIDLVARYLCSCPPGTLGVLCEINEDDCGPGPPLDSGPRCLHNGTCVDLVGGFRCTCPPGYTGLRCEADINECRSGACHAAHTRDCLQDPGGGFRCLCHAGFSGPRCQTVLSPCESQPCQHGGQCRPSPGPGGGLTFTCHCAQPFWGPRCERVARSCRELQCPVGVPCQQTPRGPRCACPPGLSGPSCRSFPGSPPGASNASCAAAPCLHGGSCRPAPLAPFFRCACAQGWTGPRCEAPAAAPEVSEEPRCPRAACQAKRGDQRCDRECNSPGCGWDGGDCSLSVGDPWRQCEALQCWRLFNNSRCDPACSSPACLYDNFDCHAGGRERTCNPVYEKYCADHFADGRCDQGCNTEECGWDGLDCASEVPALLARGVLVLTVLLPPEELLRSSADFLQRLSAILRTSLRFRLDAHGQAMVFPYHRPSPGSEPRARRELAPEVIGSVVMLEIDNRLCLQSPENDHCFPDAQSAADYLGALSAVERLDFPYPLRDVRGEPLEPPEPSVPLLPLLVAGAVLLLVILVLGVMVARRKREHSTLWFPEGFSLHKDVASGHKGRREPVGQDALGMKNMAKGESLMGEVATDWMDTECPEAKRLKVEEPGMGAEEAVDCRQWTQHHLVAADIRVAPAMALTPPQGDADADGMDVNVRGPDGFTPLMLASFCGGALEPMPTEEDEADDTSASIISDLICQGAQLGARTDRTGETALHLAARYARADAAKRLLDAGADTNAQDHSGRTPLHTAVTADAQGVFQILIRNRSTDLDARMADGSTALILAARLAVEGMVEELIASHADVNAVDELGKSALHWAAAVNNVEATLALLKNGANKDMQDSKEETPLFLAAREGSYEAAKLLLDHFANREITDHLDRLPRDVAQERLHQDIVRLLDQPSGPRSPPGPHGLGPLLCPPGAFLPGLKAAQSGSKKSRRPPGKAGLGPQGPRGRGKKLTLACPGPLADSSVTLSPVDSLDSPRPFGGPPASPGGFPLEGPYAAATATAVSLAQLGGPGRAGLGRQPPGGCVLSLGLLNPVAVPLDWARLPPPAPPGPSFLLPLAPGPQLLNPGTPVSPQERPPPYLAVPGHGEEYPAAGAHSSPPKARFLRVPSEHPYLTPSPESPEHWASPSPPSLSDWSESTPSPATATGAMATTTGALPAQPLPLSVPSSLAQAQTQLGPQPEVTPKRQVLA

[10] = small-molecule microarray binders of probe aEGFR, primary screen, biochemical, biotinylated probe, 635/667 nm fluorescence (AID 1097); conditions: higher = more signal;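 also: probe is a biotinylated anti-EGFR antibody binding compounds printed on slides; score combines fluorescence near 667 nm and signal to noise of each spot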

Row | Structure (SMILES) | composite z-score [1] | z-score [2] | z-score [3] | z-score [4] | composite z-score [5] | z-score [6] | composite z-score [7] | composite z-score [8] | composite z-score [9] | composite z-score [10]
1 | CC(C)N1C(=O)c2ccccc2[C@](C)(C(=O)NCCN2CCOCC2)[C@@H]1c1ccc(CO)cc1 | 1.2 | 0.608 (inactive) | 0.516 (inactive) | 0.511 (inactive) | 2.37 | -0.487 (inactive) | 0.0971 | 0.495 | 0.1 | -0.0152
2 | O=C1C[C@@](C(=O)NCCN2CCOCC2)(c2ccc([N+](=O)[O-])cc2)[C@@H](c2ccc(CO)cc2I)N1CC12CC3CC(CC(C3)C1)C2 | 1.54 | -24.9 (active) | -5.93 (inactive) | 0.0788 (inactive) | 3.2 | -0.981 (inactive) | -0.112 | 1.2 | 1.08 | -0.0381
3 | O=C1C[C@@](C(=O)NCCN2CCOCC2)(c2ccc([N+](=O)[O-])cc2)[C@@H](c2ccc(CO)cc2)N1CC12CC3CC(CC(C3)C1)C2 | 1.53 | -1.41 (inactive) | -17.2 (active) | -1.37 (inactive) | 3.31 | -2.26 (inactive) | 0.0211 | 1.4 | 1.09 | 0.0778
4 | CCCC[C@@H]1C[C@H]1[C@@H](NC(=O)c1cccs1)c1ccc(-c2ccccc2)cc1 | 0.464 | 0.227 (inactive) | -3.7 (inactive) | -1.24 (inactive) | 1.09 | -0.692 (inactive) | -0.121 | 0.692 | 0.428 | -0.0688
5 | O=C(NCCO)C1=C[C@H](Oc2ccccc2I)[C@@H](O)[C@H](N(Cc2ccco2)C(=O)Cc2ccccc2)C1 | -0.0355 | 0.528 (inactive) | 0.0689 (inactive) | 0.279 (inactive) | -0.298 | -0.546 (inactive) | -0.0279 | 0.535 | 0.271 | -0.0767
6 | C=C[C@H](CO)NS(=O)(=O)c1ccc(Br)cc1 | -0.0224 | 0.198 (inactive) | -1.53 (inactive) | -0.135 (inactive) | 0.676 | 1.29 (inactive) | 0.0467 | 0.19 | -0.342 | -0.0302
7 | O=C(CS)NCCCCCCNC(=O)[C@@H]1C[C@@H]2C(=O)N[C@@H](Cc3ccccc3)C(=O)N2[C@@H]1c1cccc(OCCO)c1 | 1.54 | -0.485 (inactive) | 0.279 (inactive) | 0.211 (inactive) | 2.92 | -1.21 (inactive) | 0.0747 | 0.988 | 1.04 | 0.122
8 | O=C1[C@@]23C=C(Br)[C@H](C[C@@H]2CCOC3)[C@@]12CO2 | -0.414 | 0.24 (inactive) | -2.31 (inactive) | -0.582 (inactive) | 0.102 | -0.0015 (inactive) | -0.217 | 0.721 | 0.372 | 0.0372
9 | NC(=O)N1C(=O)C2C(C1=O)C1C=C(c3ccc(CO)cc3)C2C(c2cccs2)N1Cc1cccc(OC(F)(F)F)c1 (stereo not given) | -0.139 | -1.7 (inactive) | -4.45 (inactive) | 3.82 (inactive) | 1.01 | -0.528 (inactive) | 0.181 | -0.312 | -0.146 | 0.0089
10 | O[C@@H](Cc1ccccc1)[C@H]1C2C=CCCC=C2CN1Cc1cccc(Cl)c1 (stereo not given in full) | 1.42 | -0.14 (inactive) | -2.92 (inactive) | -0.742 (inactive) | 1.17 | 1.35 (inactive) | -0.101 | 0.728 | 1.12 | -0.0039
11 | CN1C(=O)C2C=CC(C(O)c3ccc([N+](=O)[O-])cc3)N(N3CCCCC3)C2C1=O (stereo not given) | 0.957 | 0.462 (inactive) | 0.647 (inactive) | 0.19 (inactive) | 2.69 | -1.74 (inactive) | 0.347 | -0.245 | 1.07 | 0.161
12 | Cc1ccc(N2C(=O)c3ccccc3[C@@H](C(=O)NC3CC3)[C@@H]2c2ccc(CO)cc2)nc1 | -1.57 | -1.31 (inactive) | -0.916 (inactive) | -0.486 (inactive) | 2.35 | 0.387 (inactive) | 0.297 | -0.912 | -1.44 | -0.281
13 | COCCOC(=O)N1C(=O)[C@@]2(c3cc(C#CCCO)ccc31)[C@H](C(=O)N1CCCCCCC1)[C@H]1C(=O)O[C@H](c3ccccc3)[C@H](c3ccccc3)N1[C@@H]2c1ccc(OCCO)cc1 | 1.51 | 1.33 (inactive) | 1.3 (inactive) | 2.08 (inactive) | 3.52 | 0.584 (inactive) | 1.53 | 1.55 | 0.93 | 1.04
14 | COc1ccc(C#Cc2ccc3c(c2)[C@]2(C(=O)N3)[C@H](C(=O)Nc3nc4ccccc4s3)[C@H]3C(=O)O[C@H](c4ccccc4)[C@H](c4ccccc4)N3[C@@H]2c2ccc(O)cc2)cc1 | 1.55 | 2.2 (inactive) | 0.98 (inactive) | 0.172 (inactive) | 3.26 | 0.943 (inactive) | -0.0353 | 1.82 | 1.02 | 0.398
15 | COC(=O)[C@@]1(Cc2ccc(OC)cc2)[C@@H]2C(=CC(=O)[C@H]2CC(=O)C(=O)N2CCCC2)CN1C(=O)c1ccccc1 | -1.55 | 0.201 (inactive) | 0.097 (inactive) | 0.176 (inactive) | 2.99 | 0.355 (inactive) | 0.336 | 0.0255 | 0.735 | 0.386
16 | C=CCOC(=O)[C@H]1[C@@H]2C(=O)O[C@@H](c3ccccc3)[C@@H](c3ccccc3)N2[C@@H](c2ccc(OCCOC(=O)[C@H]3C[C@H]4C(=O)N[C@@H](CCCCN(C)C)C(=O)N4[C@H]3c3ccc(O)cc3)cc2)[C@]12C(=O)Nc1ccc(I)cc12 | 1.55 | -0.0743 (inactive) | -0.526 (inactive) | -0.698 (inactive) | 2.49 | -0.411 (inactive) | 0.172 | 1.73 | 1.07 | 0.124
17 | COCCOC(=O)N1C(=O)[C@@]2(c3ccccc31)[C@H](C(=O)N1CCc3cc(OC)c(OC)cc3C1)[C@H]1C(=O)O[C@H](c3ccccc3)[C@H](c3ccccc3)N1[C@@H]2c1ccc(OCCO)cc1 | 1.51 | 2.26 (inactive) | 0.476 (inactive) | 4.47 (inactive) | 2.27 | 1.68 (inactive) | 0.103 | 0.94 | 0.995 | -0.0309
18 | COC(=O)[C@@]1(Cc2ccc(OC)cc2)[C@H]2c3cc(C(=O)N4CCCC4)n(Cc4ccc(C)c(F)c4F)c3C[C@H]2CN1C(=O)c1ccccc1 | 0.998 | 0.57 (inactive) | 1.48 (inactive) | 1.57 (inactive) | 3.52 | 0.107 (inactive) | 0.505 | 0.214 | 1.04 | 0.178
19 | CO[C@H]1O[C@H](CO)[C@@H](OC(=O)Nc2cccc(F)c2)[C@H](OC(=O)Nc2ccccc2)[C@@H]1OC(=O)Nc1ccccc1 | 1.53 | 0.347 (inactive) | 1.32 (inactive) | 14.4 (active) | 3.12 | -0.621 (inactive) | 0.182 | 0.286 | 1.09 | 0.181
20 | OCCCC1=CC(c2cccs2)N(Cc2cc3c(cc2Br)OCO3)CC1 (stereo not given) | 0.591 | -0.678 (inactive) | -1.05 (inactive) | -0.274 (inactive) | 1.17 | -0.414 (inactive) | 0 | 0.915 | 0.208 | -0.0304
21 | CN(C)C(=O)[C@@]1(CCS(=O)(=O)c2ccccc2)COC(c2ccc(OCCCO)cc2)=N1 | 0.494 | -0.126 (inactive) | 1.45 (inactive) | 0.546 (inactive) | 3.63 | 0.199 (inactive) | -0.0258 | -0.252 | -0.136 | 0.36
22 | C=CCOC(=O)[C@@H]1[C@H]2C(=O)O[C@H](c3ccccc3)[C@H](c3ccccc3)N2[C@H](c2ccc(OCCOC(=O)[C@H]3C[C@H]4C(=O)N5CCC[C@H]5C(=O)N4[C@H]3c3ccc(O)cc3)cc2)[C@@]12C(=O)Nc1ccc(I)cc12 | 1.54 | 0.825 (inactive) | 0.267 (inactive) | 3.14 (inactive) | 1.95 | 0.553 (inactive) | -0.203 | 1.46 | 1.07 | -0.119
23 | COCCOC(=O)N1C(=O)[C@@]2(c3cc(C#Cc4ccc(OC)cc4)ccc31)[C@H](c1ccccc1OCCO)N1[C@H](c3ccccc3)[C@H](c3ccccc3)OC(=O)[C@H]1[C@@H]2C(=O)NC[C@H](O)c1ccccc1 | 1.53 | 2.89 (inactive) | 2.09 (inactive) | 7.27 (inactive) | 2.86 | -0.0186 (inactive) | -0.0304 | 1.17 | 1.04 | -0.0267
24 | [N-]=[N+]=Nc1ccccc1[C@@H]1OC(c2ccc(OCCCO)cc2)=N[C@]1(CCS(=O)(=O)c1ccccc1)C(N)=O | 1.55 | 0.193 (inactive) | -1.36 (inactive) | 0.199 (inactive) | 3.64 | 0.743 (inactive) | 0.588 | 0.561 | 0.91 | 0.122
25 | COc1cc(COC(C)=O)ccc1OC(C)=O | 0.491 | -2.59 (inactive) | -3.73 (inactive) | -0.724 (inactive) | 0.418 | 3.13 (inactive) | 1.07 | 0.373 | 0.279 | 0.643
26 | C=CCOC(=O)[C@H]1[C@@H]2C(=O)O[C@@H](c3ccccc3)[C@@H](c3ccccc3)N2[C@@H](c2ccc(OCCOC(=O)[C@H]3C[C@H]4C(=O)N[C@@H](CCCC[N+](C)(C)C)C(=O)N4[C@H]3c3ccc(O)cc3)cc2)[C@]12C(=O)Nc1ccc(I)cc12 | 1.36 | 0.318 (inactive) | -0.503 (inactive) | 0.467 (inactive) | 1.14 | -0.173 (inactive) | 0.331 | 0.733 | 0.209 | 0.0304
27 | C=C[C@@H](COC(=O)OC(C)(C)C)N(Cc1ccc(OC)cc1)S(=O)(=O)c1ccc(Br)cc1 | 0.345 | -0.374 (inactive) | -0.521 (inactive) | -0.555 (inactive) | 0.269 | -0.701 (inactive) | 0.047 | 1.07 | 1.12 | -0.0088
28 | CN1C(=O)C2C=CC(C(O)C#Cc3ccccc3)N(N3CCCCC3)C2C1=O (stereo not given) | 0.436 | 0.54 (inactive) | -0.126 (inactive) | -0.296 (inactive) | 0.58 | 0.0497 (inactive) | 0.529 | -0.287 | 0.964 | 0.647
29 | C=CC[C@]1(C(=O)NCc2ccccc2)N=C(c2ccc(OCCCO)cc2)O[C@H]1c1ccccc1N=[N+]=[N-] | 1.22 | -1.33 (inactive) | 0.0342 (inactive) | 0.511 (inactive) | 3.24 | 0.73 (inactive) | 0.17 | 0.0073 | 1.11 | 0.0968
